In PubChem BioAssay (NCATS):
Records with an inconclusive call do not appear. Entries that show only a call come without a potency. Calls of active or inactive are those of the source. Calls come from the whole dose curve; as a rule, active = well fitted inhibition curve with a large enough effect; inconclusive = small, poorly fitted or top-dose-only effect; inactive = no such curve, though single readings can be large or run the other way.

Test: qHTS to identify inhibitors of the type 1 interferon - major histocompatibility complex class I in skeletal muscle: primary screen against the NCATS Mechanism Interrogation Plate v5.0 (MIPE) Libary (AID 1347411); note: nearly all actives have a fitted effect of over 65% in size
Details: iHSKM cells + IFN-b, HiBiT-tagged MHC-I luminescence, 24 h; series mostly up to 45.8 µM
In short: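 Luminescence from CRISPR HiBit-tagged endogenous HLA-B in human myoblasts reported MHC class I level after 24 h of IFN-beta (4 ng/ml) plus compound. Compounds ran as 11-point 1:3 series, top 46 uM final.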
Potency is the fitted concentration of half-maximal effect.

**Q.** With `CCCCCCCCCCCCc1ccc(S(=O)(=O)Nc2nncs2)cc1` as the compound, how does the Potency read?
**A.** inactive

**Q.** Which Potency does the source give for `CC1=C(C(=O)Nc2cc3cn[nH]c3cc2F)C(c2ccc(Cl)cc2F)N=C(c2ccnc(Cl)c2)N1` (stereo unspecified) here?
**A.** inactive

**Q.** With `CC(C)NC[C@@H](C(=O)N1CCN(c2ncnc3c2[C@H](C)C[C@H]3O)CC1)c1ccc(Cl)cc1` as the compound, how does the Potency read?
**A.** inactive

**Q.** With `C=C(C)[C@@H]1CC[C@]2(C)CC[C@]3(C)[C@H](CC[C@@H]4[C@@]5(C)CC[C@H](O)C(C)(C)[C@H]5CC[C@]43C)[C@@H]12` as the compound, how does the Potency read?
**A.** inactive

**Q.** Which Potency does the source give for `COc1ccc(S(=O)(=O)Nc2cc(-c3c(O)ccc4ccccc34)c(O)c3ccccc23)cc1` here?
**A.** 16.5 µM (active)

**Q.** With `Nc1nc2c(c(=O)[nH]1)N(C=O)[C@H](CNc1ccc(C(=O)N[C@@H](CCC(=O)O)C(=O)O)cc1)CN2` as the compound, how does the Potency read?
**A.** inactive

**Q.** For `C#CCC(Cc1cnc2nc(N)nc(N)c2n1)c1ccc(C(=O)N[C@@H](CCC(=O)O)C(=O)O)cc1` (stereo partly specified), which Potency is on record?
**A.** inactive

**Q.** Which Potency does the source give for `O=C1c2cccc(O)c2C(=O)c2c(O)cc(CO)cc21` here?
**A.** inactive

**Q.** With `NC(=O)Nc1sc(-c2ccc(F)cc2)cc1C(N)=O` as the compound, how does the Potency read?
**A.** 1.65 µM (active)

**Q.** Which Potency does the source give for `Cn1cc(-c2ccc3ncc(Cc4ccc5ncccc5c4)n3n2)cn1` here?
**A.** inactive

**Q.** Which Potency does the source give for `Nc1nc(N)c2nc(-c3cccc(O)c3)c(-c3cccc(O)c3)nc2n1` here?
**A.** inactive

**Q.** For `CC(=O)O[C@H]1C[C@@H]2CC[C@H]3[C@H]4C[C@H]([N+]5(C)CCCCC5)[C@@H](OC(C)=O)[C@@]4(C)CC[C@@H]3[C@@]2(C)C[C@H]1[N+]1(C)CCCCC1`, which Potency is on record?
**A.** inactive

**Q.** Which Potency does the source give for `CCOC(=O)C1=C(C)NC(=S)NC1c1cccc(O)c1` (stereo unspecified) here?
**A.** inactive

**Q.** With `Cc1ccc2nc(NCCN)c3ncc(C)n3c2c1` as the compound, how does the Potency read?
**A.** 4.66 µM (active)

**Q.** For `CCOC(=O)C=C[C@H](C[C@@H]1CCNC1=O)NC(=O)[C@@H](CC(=O)[C@@H](NC(=O)c1cc(C)on1)C(C)C)Cc1ccc(F)cc1`, which Potency is on record?
**A.** inactive

**Q.** For `Oc1cc(-c2nc(-c3ccccc3)[nH]c2-c2ccncc2)ccc1Cl`, which Potency is on record?
**A.** 16.5 µM (active)

**Q.** With `O=[N+]([O-])c1cn2c(n1)OC[C@@H](OCc1ccc(OC(F)(F)F)cc1)C2` as the compound, how does the Potency read?
**A.** inactive

**Q.** With `C[C@H](CCC(=O)O)[C@H]1CCC2C3C[C@H](O)[C@@H]4C[C@H](O)CC[C@]4(C)C3CC[C@@]21C` (stereo partly specified) as the compound, how does the Potency read?
**A.** inactive

**Q.** With `COc1cc(OC)c(NC(=O)Nc2cc(C)on2)cc1Cl` as the compound, how does the Potency read?
**A.** inactive

**Q.** For `CCN(C(=O)c1c(O)c2c(Cl)cccc2n(C)c1=O)c1ccccc1`, which Potency is on record?
**A.** inactive

**Q.** For `O=C1NC(O)CCN1[C@@H]1O[C@H](CO)[C@H](O)[C@H]1O` (stereo partly specified), which Potency is on record?
**A.** inactive

**Q.** For `CCc1nc(-c2cccc(C)c2)c(-c2ccnc(NC(=O)c3ccccc3)c2)s1`, which Potency is on record?
**A.** inactive

**Q.** Which activity change, negative = inhibition does the source give for `Nc1ccn(C[C@@H](CO)OCP(=O)(O)O)c(=O)n1` here?
**A.** -9.6% [at 8.44 µM] (inactive)

**Q.** With `Oc1ccc(-c2ccc(-c3cc(Nc4cccc(CNC5CC5)c4)n[nH]3)cc2)c(O)c1` as the compound, how does the Potency read?
**A.** 5.87 µM (active)

**Q.** For `C[C@H]1COc2c(N3CCN(C)CC3)c(F)cc3c(=O)c(C(=O)O)cn1c23`, which Potency is on record?
**A.** inactive

**Q.** Which Potency does the source give for `c1ccc2c(Oc3nc(Nc4ccc(N5CCOCC5)cc4)c4ncn(C5CCCCC5)c4n3)cccc2c1` here?
**A.** inactive

**Q.** Which Potency does the source give for `CC(Oc1ccc(O)cc1)(P(=O)(O)O)P(=O)(O)O` here?
**A.** inactive

**Q.** With `CC(=O)OC[C@@H]1O[C@@H](n2ccc(=O)[nH]c2=O)[C@H](OC(C)=O)[C@H]1OC(C)=O` as the compound, how does the Potency read?
**A.** inactive

**Q.** Which Potency does the source give for `c1cc(N[C@@H]2CCNC2)nc(-c2cnc3ccc(-c4cn[nH]c4)cn23)c1` here?
**A.** 0.829 µM (active)

**Q.** With `Cc1cncc2cccc(S(=O)(=O)N3CCCN(C(=O)CN)C[C@@H]3C)c12` as the compound, how does the Potency read?
**A.** inactive

**Q.** For `C=CC(=O)Nc1ccc2ncnc(Nc3ccc(OCc4cccc(F)c4)c(Cl)c3)c2c1`, which Potency is on record?
**A.** 10.4 µM (active)
